Experimental data from PubChem BioAssay AID720517 (National Center for Advancing Translational Sciences (NCATS), 2013).
Inconclusive results are not listed. A call without a number means that no potency is given here. Activity calls are given as the source filed them. Calls come from the whole dose curve; as a rule, active = well fitted activation curve with a large enough effect; inconclusive = small, poorly fitted or top-dose-only effect; inactive = flat fitted curve, though single readings scatter.

Test: qHTS for Inhibitors of Cell Surface uPA Generation: FP59 Counterscreen for Cherry-picked Compounds
Potency is the fitted concentration of half-maximal effect.

Structure (SMILES)	Potency
COc1ccc2[nH]cc(S(=O)(=O)c3ccc(C(C)C)cc3)c(=O)c2c1	inactive
COc1ccc(C(c2sc3nc(C)nn3c2O)N2CCC(C(N)=O)CC2)cc1OC (stereo not drawn)	inactive
C=CCn1c(SCc2ccc(C(=O)NCCO)cc2)nc2ccccc2c1=O	inactive
CCNc1nc(Nc2ccc(C)c(Cl)c2)c2cnn(C)c2n1	inactive
O=C1N[C@@H](Cc2c[nH]c3ccccc23)C(=O)N[C@H]1Cc1ccccc1	inactive
O=C(CCCOc1ccc(Cl)cc1Cl)NCc1ccncc1	inactive
O=C(/C=C/c1ccc(O)c(O)c1)O[C@@H]1C[C@](O)(C(=O)O)C[C@@H](O)[C@H]1O	inactive
O=C(O)c1cc(N=Nc2c(O)[nH]c3ccc([N+](=O)[O-])cc23)ccc1Cl	inactive
COc1cc(C(C)=O)ccc1OCc1cn(CC(=O)c2ccc(O)cc2)nn1	inactive
CCN(CC)CC(=O)Nc1sc2c(c1C(=O)c1ccccc1OC)CCC2	16.5 µM (active)
Cn1c(=O)n(CC(=O)O)c(=O)c2c1nc1n2CCCN1CCc1ccccc1	inactive
CCOCCCn1c(SCC(=O)Nc2cc(OC)ccc2OC)nc2ccccc2c1=O	inactive
Cc1ccc(C(O)(COC(=O)C(C)C)COC(=O)C(C)C)c(O)c1	inactive
CN(CC(=O)NCc1ccco1)CC(=O)Nc1c(Cl)cccc1Cl	inactive
O=C(CNC(=O)c1ccc(Br)o1)NNC(=O)c1ccccc1	inactive
Cc1cc(=O)[nH]c2c(C)cc(S(=O)(=O)Nc3ccc(O)cc3)cc12	inactive
Cc1cnc(C(=O)OCC(=O)Nc2ccc3c(c2)OCCO3)cn1	inactive
O=C(Cc1ccc(Cl)cc1)NC(=S)Nc1ccccc1O	inactive
COc1ccc(C(=O)c2sc(Nc3ccccc3)nc2N)cc1	inactive
COc1ccc(-c2cc3nc(C)cc(-c4ccc(OC)cc4)n3n2)cc1	inactive
CCc1ccc(OCC(=O)N(Cc2cccs2)C2CCS(=O)(=O)C2)cc1 (stereo not drawn)	inactive
CCn1c(CNc2ccc(F)cc2)nnc1SCC(=O)Nc1ccccc1OC	inactive
O=c1ccc(S(=O)(=O)N2CCCC2)c[nH]1	inactive
COCC(=O)N1CCC(n2nccc2NC(=O)c2ccccc2OC)CC1	inactive

Structure (SMILES)	Potency
COc1cc2oc(=O)ccc2cc1[C@H](O)[C@@H](O)C(C)(C)O	inactive
CCCCn1c(C2CCCCC2)nc2cc3[nH]c(=O)c(C(C)C)nc3cc21	inactive
Cc1ccccc1-c1nnc(SCC(=O)NCC2CCCO2)o1 (stereo not drawn)	inactive
C[n+]1c2cc(N)ccc2cc2ccc(N)cc21	inactive
CCN(CC)S(=O)(=O)c1ccc(NC(=S)Nc2ccc(F)cc2)cc1	inactive
O=C(Nn1cnnc1)c1ccc(Cl)c(Cl)c1	inactive
O=C(NC1CCCC1)c1nc2c(nnn2Cc2ccccc2Cl)c(=O)[nH]1	inactive
Cc1ccc(/C=C/C(=O)O)cc1S(=O)(=O)N1CCc2ccccc21	inactive
COc1cc(NS(=O)(=O)c2ccc(NC(=S)NC(=O)COc3ccccc3OC)cc2)nc(OC)n1	inactive
O=C(CNC(=O)N1CC(=O)Nc2ccccc21)Nc1cc(Cl)ccc1Cl	inactive
CC(NC(=O)C1CCC(C(=O)NC(C)c2ccccc2)CC1)c1ccccc1 (stereo not drawn)	inactive
Cc1[nH]c2ccccc2c1C(=O)COC(=O)c1cccc(S(=O)(=O)N2CCCCC2)c1	inactive
O=C(c1ccc(NC(=S)NCc2ccc(Cl)cc2)cc1)N1CCCCC1	inactive
Cc1ccc(/C=N/NC(=O)c2ccc3nc[nH]c3c2)s1	inactive
CCCCCOC(=O)C1=C(C)NC(=O)NC1c1ccccc1 (stereo not drawn)	inactive
CC(C)(C)OC(=O)N(Cc1ccccc1)Cc1ccccc1OCc1cccc(NC(=O)C2CC2)c1	inactive
COc1ccc2c(ccn2S(=O)(=O)c2ccccc2)c1	inactive
O=C(CSc1nncs1)NC(=O)NCc1ccco1	inactive
CCN(CC(=O)NCc1ccc(F)cc1)CC(=O)Nc1ccccc1-c1ccccc1	inactive
Cc1ccc(S(=O)(=O)N2CCOCC2)cc1NC(=O)CSc1nc(N)cc(N)n1	inactive
COC(=O)[C@]1(Cc2ccccc2)N[C@H](CN(C)C(=O)Nc2ccccc2)[C@@H]2C(=O)N(Cc3ccccc3)C(=O)[C@@H]21	inactive
CCN(CC(=O)Nc1c(F)cccc1F)C(=O)c1ccc(-c2ccc(C(C)=O)cc2)o1	inactive
COc1ccc(Cc2nnc(NC(=O)Nc3ccc(F)cc3)s2)cc1	inactive
Oc1c(N=NC(=S)Nc2ccccc2F)c2ccccc2n1Cc1ccccc1Cl	inactive
